The values below come from PubChem BioAssay.

Calls of active or inactive are those of the source. Unless noted, the rule behind the calls is not given here.

The nature of test [1]: compound effects on lung adenocarcinoma cell viability – A549, calcein-AM fluorescence, 48 h, basal, profiling panel (AID 1162). Note: test concentration not given here. The note with it: higher = more signal.
Test [2] is described as follows: compound effects on differentiated 3T3-L1 adipocyte viability – cell-based, 3T3-L1 adipocytes, calcein-AM fluorescence, 48 h, basal, profiling panel (AID 1163). Note: test concentration not given here. The note with it: 3T3-L1 adipocytes viability, higher = more signal.
A short description of test [3]: compound effects on hepatocellular carcinoma cell viability – HepG2, calcein-AM fluorescence, 48 h, basal, profiling panel (AID 1164). Note: test concentration not given here. The note with it: higher = more signal.
Test [4] is described as follows: compound effects on multiple myeloma cell viability – MM1S, calcein-AM fluorescence, 48 h, basal, profiling panel (AID 1165).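 Note: viability of MM1S multiple myeloma cells under basal unstimulated conditions; test concentration not given here.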 The note with it: higher = more signal.
Test [5] is described as follows: calcein-AM signal in unstimulated myeloma cells – cell-based, calcein-AM fluorescence, 48 h, PK04 Diversity Set, profiling panel (AID 1166).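 Note: cells grown under basal conditions without added stimulus; test concentration not given here.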 The settings on record: RPMI8226 myeloma viability, higher = more signal.
Test [6] in a line: JC-1 mitochondrial signal, unstimulated HepG2 cells – cell-based, JC-1 fluorescence, 24 h, 100 nL compound, profiling panel (AID 1167). Note: test concentration not given here. The note with it: HepG2 mitochondrial potential, higher = more signal.
The nature of test [7]: JC-1 mitochondrial signal, unstimulated adipocytes – cell-based, JC-1 fluorescence, 3T3-L1 adipocytes, 24 h, 100 nL compound, profiling panel (AID 1168). Note: test concentration not given here. The settings on record: JC-1 mitochondrial fluorescence, higher = more signal, called active from +8 up or from −8 down.
A short description of test [8]: JC-1 mitochondrial signal, unstimulated myeloma cells – cell-based, JC-1 fluorescence, RPMI8226, 24 h, 100 nL compound, profiling panel (AID 1169). Note: test concentration not given here. The settings on record: JC-1 mitochondrial potential fluorescence, higher = more signal.
The nature of test [9]: JC-1 mitochondrial signal, unstimulated MM1S myeloma – cell-based, JC-1 fluorescence, 24 h, 100 nL compound, profiling panel (AID 1170). Note: test concentration not given here. The settings on record: MM1S mitochondrial potential, higher = more signal.
Test [10] can be described thus: resazurin metabolic signal in A549 cells – cell-based, resazurin fluorescence, 24 h, PK04 Diversity Set, profiling panel (AID 1171). Note: test concentration not given here. The note with it: A549 viability, higher = more signal, called active from +8 up or from −8 down.
Test [11] in a line: resazurin metabolic signal in HepG2 cells – cell-based, resazurin fluorescence, 24 h, PK04 Diversity Set, profiling panel (AID 1172). Note: test concentration not given here. The note with it: HepG2 viability, higher = more signal.
Test [12] can be described thus: budding yeast growth changes without added modifier – OD600, strain BY4716, 24 h, basal condition, primary screen (AID 1173). The settings on record: S. cerevisiae BY4716 growth, OD600, 24 h; higher = more signal, called active from +8 up or from −8 down.
Test [13] in a line: viability profiling in MM1S myeloma cells – cell-based, resazurin fluorescence, basal, 24 h, PK04 Diversity Set, profiling panel (AID 1174). Note: test concentration not given here. The note with it: higher = more signal, called active from +8 up or from −8 down.
Test [14] concerns the target Dihydroorotate dehydrogenase (quinone), mitochondrial (Plasmodium falciparum (isolate 3D7)) (UniProt Q08210). Briefly: inhibition of P. falciparum DHODH – biochemical, C-terminal His tag, absorbance 600 nm, primary screen (AID 1175).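 Note: recombinant parasite enzyme with a five histidine tag at its C terminus; test concentration not given here.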 The note with it: PfDHODH enzyme, DCIP absorbance 600 nm; higher = more signal, called active from +8 up or from −8 down.
A short description of test [15]: inhibition of PAO1 biofilm formation – strain PAO1, LB-PBS medium, absorbance 600 nm, primary screen (AID 1176). Note: test concentration not given here. The settings on record: P. aeruginosa PAO1 growth/biofilm, A600, 12 h; higher = more signal.
Test [16] can be described thus: growth modulation of vineyard yeast isolate – strain RM11-1a, OD600, basal, 24 h, primary screen (AID 1177).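 Note: cultures grown under basal conditions with no added stressor; test concentration not given here.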 The settings on record: S. cerevisiae RM11-1a growth, OD600, 24 h; higher = more signal, called active from +8 up or from −8 down.
A short description of test [17]: growth of efflux-deficient E. coli DRC39 – strain DRC39, OD650, 24 h, E. coli filamentation inducers, primary screen (AID 1178).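 Note: growth measured as culture turbidity by optical density at 650 nm; test concentration not given here.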 The settings on record: E. coli DRC39 acrAB, higher = more signal, called active from +8 up or from −8 down.
Test [18] is described as follows: growth of efflux-deficient E. coli DRC39 – strain DRC39, OD650, 48 h, E. coli filamentation inducers, primary screen (AID 1179).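 Note: screen aims at cell division blockers that make cells filament.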 The note with it: E. coli DRC39 delta-acrAB growth, higher = more signal, called active from +8 up or from −8 down.
Test [19] can be described thus: viability profiling in RPMI8226 myeloma cells – cell-based, resazurin fluorescence, basal, 24 h, PK04 Diversity Set, profiling panel (AID 1180).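 Note: RPMI8826 multiple myeloma cell line at 5000 cells per well; test concentration not given here.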 The note with it: higher = more signal.
Test [20] concerns the target E3 ubiquitin-protein ligase XIAP (Homo sapiens) (UniProt P98170). Briefly: small molecules binding XIAP protein – biophysical, small-molecule microarray, fluorescence 635 nm, primary screen (AID 1181).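 Note: score merges 667 nm emission and signal to noise over triplicate slides.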 The note with it: higher = more signal.

Sequence of E3 ubiquitin-protein ligase XIAP (Homo sapiens) (P98170 whole entry, looked up): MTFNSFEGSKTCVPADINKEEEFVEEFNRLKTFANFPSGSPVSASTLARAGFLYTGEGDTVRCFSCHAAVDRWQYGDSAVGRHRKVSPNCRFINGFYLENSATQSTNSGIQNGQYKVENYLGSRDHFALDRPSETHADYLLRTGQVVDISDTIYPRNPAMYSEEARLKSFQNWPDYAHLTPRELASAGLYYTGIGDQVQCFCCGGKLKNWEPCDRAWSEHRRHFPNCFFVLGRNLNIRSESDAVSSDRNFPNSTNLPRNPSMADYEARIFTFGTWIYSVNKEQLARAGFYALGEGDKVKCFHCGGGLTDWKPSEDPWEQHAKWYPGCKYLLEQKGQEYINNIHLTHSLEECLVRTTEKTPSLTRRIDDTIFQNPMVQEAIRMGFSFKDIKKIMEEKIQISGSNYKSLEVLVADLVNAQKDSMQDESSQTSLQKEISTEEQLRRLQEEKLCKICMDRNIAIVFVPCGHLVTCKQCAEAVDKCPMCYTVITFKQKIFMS
Sequence of Dihydroorotate dehydrogenase (quinone), mitochondrial (Plasmodium falciparum (isolate 3D7)) (Q08210 whole entry, looked up): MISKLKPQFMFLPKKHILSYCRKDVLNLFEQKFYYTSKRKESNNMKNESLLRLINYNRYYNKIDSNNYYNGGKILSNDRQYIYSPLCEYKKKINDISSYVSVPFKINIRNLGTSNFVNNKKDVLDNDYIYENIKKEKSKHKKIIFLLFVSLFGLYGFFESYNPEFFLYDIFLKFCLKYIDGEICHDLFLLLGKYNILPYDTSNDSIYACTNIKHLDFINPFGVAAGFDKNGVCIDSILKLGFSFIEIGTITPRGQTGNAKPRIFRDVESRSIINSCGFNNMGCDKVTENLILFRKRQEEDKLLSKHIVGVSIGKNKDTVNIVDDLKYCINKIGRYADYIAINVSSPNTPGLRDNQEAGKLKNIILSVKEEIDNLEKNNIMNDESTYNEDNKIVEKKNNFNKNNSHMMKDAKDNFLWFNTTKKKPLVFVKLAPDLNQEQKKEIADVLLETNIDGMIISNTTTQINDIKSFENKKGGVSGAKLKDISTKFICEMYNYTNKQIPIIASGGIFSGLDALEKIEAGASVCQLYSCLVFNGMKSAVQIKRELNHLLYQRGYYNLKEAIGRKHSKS

With `COCC1=C2[C@@H](CCc3ccccc3)OB(O)C[C@@H]2[C@@H]2C(=O)N(C)C(=O)[C@@H]2C1`, the z-score in [1] was -0.0482; in [2] it was -0.184; in test [3], -0.187; in test [4] it was -0.145; in [5] it was -0.126; in test [6], -1.54. Moreover, the z-score in [7] is 0.176 (inactive); in test [8] it was -0.0658; in test [9], -0.239; in test [10] it was -0.425 (inactive); in [11] it was -0.227; in test [12], -0.926 (inactive). Also, the z-score in [13] was -0.439 (inactive); in test [15], 0.294 (inactive); in test [16], 0.0903 (inactive); in test [17], -0.0919 (inactive); in [18], 0.0253 (inactive); in test [19], -0.377. Moreover, the composite z-score in test [14] is -0.173 (inactive); in [20], 0.0512.

`CN(C)CCCCCCNC(=O)[C@@H]1C[C@@H]2C(=O)N[C@@H](CCCCN)C(=O)N2[C@@H]1c1ccc(O)cc1`: the z-score in test [1] is 1.4; in [2], 0.576; in [3], -0.521; in [4], 0.56; in test [5], -0.345; in [6] it was -0.695. Besides, the z-score was -0.625 (inactive) in [7]; -0.273 in test [8]; -1 in test [9]; -0.3 (inactive) in [10]; -0.0356 in test [11]; -1.56 (inactive) in test [12]. The z-score in test [13] is 1.79 (inactive); in test [15], 1.63 (inactive); in [16], -0.63 (inactive); in test [17] it was 0.739 (inactive); in [18] it was -1.59 (inactive); in test [19] it was 0.659. Further, the composite z-score in [14] was -0.0587 (inactive); in test [20], 3.51.

Take `CCCCC(=C=CC[C@H](O)c1ccc(OCCO)cc1)C[C@H](O)COCc1ccccc1`: the z-score is 0.218 in test [1]; 0.516 in [2]; 0.528 in test [3]; -3.3 in [4]; -0.565 in [5]; -0.399 in [6]. For the same compound, the z-score is -0.379 (inactive) in test [7]; -0.0821 in test [8]; -0.244 in test [9]; 0.449 (inactive) in test [10]; -0.0002 in test [11]; -1.36 (inactive) in [12]. The z-score is 0.0233 (inactive) in test [13]; 0.0964 (inactive) in test [15]; 0.556 (inactive) in test [16]; 1.05 (inactive) in test [17]; 0.529 (inactive) in test [18]; 0.676 in [19]. The composite z-score in test [14] is -0.624 (inactive); in [20], 0.0122.

Take `CCc1cccc(NC(=O)O[C@H]2[C@H](OC(=O)Nc3ccccc3)[C@H](OC(=O)Nc3ccccc3)[C@@H](OC)O[C@@H]2CO)c1`: the z-score in test [1] was -1.97; in test [2], 1.18; in test [3], -5.14; in test [4], -3.46; in [5] it was -4.3; in test [6], -2.34. Moreover, the z-score in test [7] is 0.867 (inactive); in test [8] it was -1.2; in test [9] it was -2.32; in [10], -4.35 (inactive); in [11], -3.47; in test [12] it was 0.885 (inactive). Further, the z-score in [13] is -4.46 (inactive); in test [15], 1.78 (inactive); in test [16] it was 1.12 (inactive); in [17], 0.0415 (inactive); in [18], 0.0166 (inactive); in test [19] it was -6.11. Further, the composite z-score in test [14] is 0.0661 (inactive); in test [20] it was 0.306.

Regarding `C=CCC(OC(C)=O)[C@@H]1[C@@H](N(Cc2cccc3ccccc23)C(=O)Cc2ccc(F)cc2)c2cc(OCCCO)ccc2N1C(=O)c1ccc(-c2ccccc2)cc1` (stereo not given in full), the z-score was -0.546 in test [1]; 0.905 in test [2]; 0.111 in test [3]; 0.867 in [4]; -0.61 in [5]; 1.35 in test [6]. Moreover, the z-score in test [7] is -0.389 (inactive); in test [8], -0.104; in test [9], 0.302; in [10] it was 0.736 (inactive); in test [11] it was -0.271; in test [12] it was 0.388 (inactive). Moreover, the z-score is -0.0279 (inactive) in [13]; 0.231 (inactive) in [15]; -0.163 (inactive) in test [16]; -0.386 (inactive) in test [17]; -0.0169 (inactive) in [18]; 0.336 in [19]. Also, the composite z-score was 0.366 (inactive) in [14] and 0.0623 in test [20].

As to `O=C1NC(=O)C2C1C=CC(C(O)c1ccccn1)N2Nc1ccc(Cl)cc1Cl` (stereo not given), the z-score is -0.881 in test [1]; -0.253 in test [2]; -0.707 in test [3]; -0.588 in test [4]; -0.54 in [5]; -1.36 in test [6]. In addition, the z-score in test [7] is -0.766 (inactive); in [8], -0.05; in [9], -0.173; in test [10] it was -0.572 (inactive); in [11], -1.08; in [12], -4.1 (inactive). In addition, the z-score in test [13] is -0.837 (inactive); in [15], 0.931 (inactive); in [16], 0.351 (inactive); in test [17], -0.587 (inactive); in test [18] it was -0.534 (inactive); in test [19] it was -1.82. In addition, the figures for the composite z-score in [14] and in test [20] were -0.0894 (inactive) and -0.131, respectively.

For `CN1C(=O)C2C(C1=O)C1C=C(CCCO)C2C(C2CC2)N1Cc1cc2c(cc1Br)OCO2` (stereo not given), the z-score in [1] is -0.487; in test [2] it was 0.337; in test [3], -0.717; in [4], -0.172; in test [5], -0.909; in test [6], 0.435. Further, the z-score in test [7] is -0.527 (inactive); in test [8], 0.87; in test [9], 0.859; in [10], -0.477 (inactive); in [11], -0.622; in test [12], -0.975 (inactive). In addition, the z-score in test [13] is -1 (inactive); in [15], 0.0721 (inactive); in test [16], 0.0644 (inactive); in test [17], -0.344 (inactive); in test [18], -0.291 (inactive); in [19], -0.543. Further, the composite z-score in [14] is -0.341 (inactive); in test [20], -0.113.

On to `C=CCNC(=O)[C@H]1[C@@H]2C(=O)O[C@@H](c3ccccc3)[C@@H](c3ccccc3)N2[C@@H](c2ccc(O)cc2)[C@]12C(=O)N(C(=O)OCCOC)c1ccc(C#CCC(C(=O)OC)C(=O)OC)cc12`, for which the z-score in [1] is 1.1; in test [2], -0.206; in test [3], -0.615; in test [4], -2.93; in test [5] it was -4.49; in test [6], -1.26. Further, the z-score was 0.448 (inactive) in [7]; -1.34 in test [8]; -1.83 in test [9]; 0.979 (inactive) in [10]; 0.238 in test [11]; 1.34 (inactive) in test [12]. For the same compound, the z-score in [13] was -1.25 (inactive); in test [15] it was 2.17 (inactive); in [16], 2.19 (inactive); in test [17], 0.216 (inactive); in [18], 0.136 (inactive); in test [19], -4.72. For the same compound, the composite z-score is 0.638 (inactive) in [14] and -0.0251 in test [20].
